Sampled rows, rich in hits. Any-hit rate of the full collection: about 19%.
TDP1 cell CPT: DT40-hTDP1 cell growth loss with CPT. AID 686979. chicken DT40 Tdp1-/-;hTDP1 cells + 20 nM CPT, ATP luminescence, 48 h. Potency, µM (doses to about 46.2 µM), for the others: at the highest dose activity change, negative = growth inhibition, usual class: inhibitors. 420,000 tested, 12% active; note: potency is the fitted concentration of half-maximal effect; nearly all actives have a fitted effect of over 55% in size
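Chicken DT40 Tdp1-/- cells stably complemented with human TDP1 were seeded at 400 cells/well in medium containing 20 nM camptothecin, exposed to pin-transferred compounds, and grown at 37 °C for at least 48 hr. Viability was read as ATP luminescence.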
DT40 TDP1 no CPT: qHTS for Inhibitors of human tyrosyl-DNA phosphodiesterase 1 (TDP1): qHTS in cells in absence of CPT; DT40 Tdp1-/- hTDP1 cells, no CPT, ATP luminescence, 48 h; Potency, µM (titrated, usually from 46.2 µM), for the others: at the highest dose activity change, negative = growth inhibition, hits mostly inhibitors; 420,000 tested, 15% active; AID 686978, 2013; note: potency is the fitted concentration of half-maximal effect; nearly all actives have a fitted effect of over 55% in size
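Compound effects on proliferation are scored in DT40 Tdp1-/-;hTDP1 cells in the absence of CPT. ATP levels (CellTiter-Glo luminescence) are recorded after a ≥48 hr, 37 °C incubation.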
HT1080 IDH1KD tx: HT-1080 IDH1 knockdown cell toxicity (counter line) | HT-1080 IDH1 knockdown viability, ATP luminescence, 48 h | AID 686971 | 360,000 tested, 2% active | Potency, µM (highest dose often 46.1 µM), without a hit: at the top dose activity, negative = toxicity, most hits filed as cytotoxic;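 note: potency is the fitted concentration of half-maximal effect; 0% = DMSO wells and -100% = cell-free medium wells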
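Assay cells: HT-1080 with IDH1 knockdown, 750 per well, RPMI/5% FBS. Exposure: 48 h at 37 °C following 2 h pre-incubation. Read: CellTiter-Glo luminescence; fitted concentration-response, curve class assigned.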
HT1080-NT tox: kills 2HG-producing HT-1080-NT fibrosarcoma cells | HT-1080-NT fibrosarcoma viability, CellTiter-Glo ATP luminescence, 48 h | Potency, µM (highest dose often 46.1 µM), for the others: top-dose activity, negative = less viability, most hits filed as cytotoxic | 360,000 tested, 1.6% active | AID 686970;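 note: NT is the 2HG producing partner of a matched IDH1 knockdown line; potency is the fitted concentration of half-maximal effect; 0% = DMSO-treated cells and -100% = media-only wells without cells; nearly all actives have a fitted effect of over 55% in size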
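750 cells/well, RPMI + 5% FBS; 2 h settle, compound pin-transfer, 48 h at 37 degrees C. CellTiter-Glo 10 min RT, luminescence. Normalized to DMSO and media-only wells.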
IL-1B inflam inh: inhibitors of inflammasome signaling (IL-1 beta secretion) | activity change, % at 57.5 µM | THP-1 LPS/ATP IL-1B secretion, AlphaLISA, 16 h; stronger effect = lower value | 360,000 tested, 4.7% active; in the data active = activity change below about -50%; inconclusive = mostly about -30% to -49%
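THP-1 cells pretreated 1 hr with compounds (up to 57.5 uM final), then stimulated with LPS (250 ng/mL final) plus ATP (1.25 mM final); secreted IL-1B measured by AlphaLISA after 16 hr, decreased signal indicating inhibition.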
Numbers without * were called inactive; i = inactive; ? = inconclusive; nt = not tested or not shown; [ ] = remark or other dose. Unless noted, calls come from the whole dose curve; as a rule, active = well fitted curve in the direction sought with a large enough effect; inconclusive = small, poorly fitted or top-dose-only effect, or another doubt; inactive = no such curve, though single readings can be large; an effect the other way counts as inactive or inconclusive. Unless noted, % is set by controls: 0 for no effect and ±100 for the full control effect.

SMILES | TDP1 cell CPT | DT40 TDP1 no CPT | HT1080 IDH1KD tx | HT1080-NT tox | IL-1B inflam inh
O=C(CS(=O)(=O)c1cccc2nsnc12)Nc1ccccc1Cl | 2% | -24% | nt | nt | nt
CC(NC(=O)Cn1ccsc1=N)C12CC3CC(CC(C3)C1)C2 (stereo unspecified) | 16µM* | 23µM* | -22% | ? | -59*
O=C(Nc1cc(C(=O)N2CCN(CCO)CC2)c2c(c1)ncn2C1CCCC1)c1ccccc1 | 18% | -10% | nt | nt | nt
O=C(O)c1ccc(CN2C(=O)c3cccc4c([N+](=O)[O-])ccc(c34)C2=O)cc1 | 15µM* | 16µM* | ? | ? | -99*
Cc1cccc(Cn2c(=O)c3c(nc4n3CCN4Cc3ccco3)n(C)c2=O)c1 | 21µM* | 21µM* | -15% | -1% | -25
Cc1cc(Cl)ccc1C(O)c1ncc(-c2ccc(C(F)(F)F)cc2)[nH]1 (stereo unspecified) | ? | ? | ? | ? | 0
O=C(Cc1ccccc1)NC(NC(=O)Cc1ccccc1)c1cccc([N+](=O)[O-])c1 | ? | 18µM* | ? | ? | 57
O=C(c1cnn2c1NC(c1ccco1)CC2C(F)(F)F)N1CCN(c2cccc(Cl)c2)CC1 (stereo unspecified) | 16µM* | 8.2µM* | 18µM* | 15µM* | -12
CCN=c1scc(C)n1/N=C/c1cc(Br)c(O)c(Br)c1 | ? | ? | ? | ? | -10
C=C(C)Cn1c2ccc(NC(=O)CCc3cccc(Cl)c3)cc2c(=O)n1C | 18µM* | 15µM* | ? | ? | 38
COc1ccc2nc3cc([N+](=O)[O-])ccc3c(NNc3ccc([N+](=O)[O-])cc3)c2c1 | 10µM* | 9.2µM* | -2% | -23% | -8
COC(=O)c1ccc(C2c3[nH]c4ccccc4c3C[C@H]3C(=O)N(C)CC(=O)N23)cc1 (stereo partly specified) | 37% | 26% | ? | ? | 28
CC(NC(=O)c1ccc([N+](=O)[O-])cc1[N+](=O)[O-])c1ccc(-c2ccccc2)cc1 (stereo unspecified) | 13µM* | 13µM* | -22% | -9% | -1
CCOC(=O)c1ccc(S(=O)(=O)Nc2cc(C(=O)O)ccc2Cl)cc1 | -5% | -25% | 21% | 12% | -1
Cc1ccc(O)c(C=Nc2cc(C)ccc2O)c1 | 5.8µM* | 5.2µM* | 18% | -9% | 2
Cc1ccc(NC(=O)Cc2csc(-c3ccccc3)n2)cc1F | 7% | ? | ? | -24% | -80*
O=C(C1CC(=O)N(C2CCCCC2)C1)N1CCN(c2cccc(C(F)(F)F)c2)CC1 (stereo unspecified) | 16µM* | ? | -3% | -3% | -5
COc1ccc(/C=N/N=C/c2ccc(OC)c(O)c2)cc1O | -5% | -11% | -2% | -4% | -11
CCC1=NN(C(=O)c2cccc([N+](=O)[O-])c2)C(O)(c2ccc(C)cc2)C1 (stereo unspecified) | ? | ? | -16% | ? | 44
C/C(=N\n1c(C)nc2ccccc2c1=O)c1ccc(N)cc1 | ? | 18µM* | 0% | -1% | 11
COc1ccc(CN2CCC3(CCC(CNC(=O)C4CCCO4)O3)CC2)c(C)c1C (stereo unspecified) | ? | -10% | nt | nt | nt
CNC(C)C#Cc1ccc2oc3cccc(OC)c3c(=O)c2c1 (stereo unspecified) | ? | ? | 9% | 9% | 0
Cc1ccc(-c2nc3cc(C)c(Br)c(C)n3c2Cc2cccc(F)c2)cc1 | 7.3µM* | 10µM* | ? | ? | 0
Cc1ccc2oc(C(=O)NCc3ncc(C)[nH]3)c(C)c2c1 | 5.2µM* | ? | 16µM* | 18µM* | -10
CC(=O)Nc1ccc(S(=O)(=O)N(C)CC(=O)Nc2ccc(Br)cc2F)cc1 | -18% | ? | -2% | 1% | -12
SMILES | TDP1 cell CPT | DT40 TDP1 no CPT | HT1080 IDH1KD tx | HT1080-NT tox | IL-1B inflam inh
c1ccc2c(-c3[nH]ncc3CNCCCn3ncc4ccccc43)cccc2c1 | 18µM* | 12µM* | ? | ? | ?
COc1cccc(NC(=O)CN2C(=O)COc3ccc(C)cc32)c1 | 22% | ? | 1% | 5% | 4
COc1ccc(Nc2nc(N)nc(CN3CCC(Cc4ccccc4)CC3)n2)cc1 | ? | ? | -26% | ? | ?
N#Cc1c(N)nc(Sc2ccc(Cl)cc2)c(C#N)c1-c1ccccc1Cl | 16µM* | 15µM* | ? | ? | -96*
COc1cccc(NC(=O)C2CC2)c1 | 5.8µM* | -4% | 10% | 18% | -11
O=C1CSc2ccc(C(=O)N3CCCCC3)cc2N1 | -15% | ? | -1% | 9% | 21
Cn1c(=O)c2sccc2n2c(CCCC(=O)NCc3ccco3)nnc12 | 0% | -5% | 0% | 1% | -10
CCn1c(COc2ccccc2C)nc2ccccc21 | ? | ? | -19% | -14% | -9
COc1ccc(CNc2ccnc(-c3ccccc3CN(C)C)n2)c(OC)c1 | ? | 15µM* | nt | nt | nt
COc1ccc(NC(=O)COc2cccc(C(F)(F)F)c2)cn1 | -4% | ? | 6% | -3% | -14
CCOC(=O)c1sc(NC(=S)NC(=O)c2ccccc2Cl)c(C(=O)OCC)c1C | ? | 26µM* | 3% | 4% | 1
CC(C)(C)NC(=O)C(c1cc2ccccc2o1)n1c(-c2ccc(-c3ccccc3)cc2)nc2ccccc21 (stereo unspecified) | 16µM* | ? | ? | ? | 13
C[C@H](NC(=O)c1ccccc1)C(=O)Nc1nc(-c2ccccn2)cs1 | 26µM* | ? | -15% | -3% | 94
O=C(CNC(=O)c1ccc(Cl)cc1)NCCCn1ccnc1 | -9% | -19% | 15% | 13% | 0
O=C(Cc1ccc(Cl)cc1)Nc1ccc(N2CCN(C(=O)c3ccco3)CC2)c(Cl)c1 | 15µM* | 23µM* | ? | ? | -68*
COCCC(=O)N1CCCC(C(=O)c2ccccc2SC)C1 (stereo unspecified) | -26% | -39% | 6% | 10% | 31
COc1cccc(-c2cc(C(=O)Nc3nc4ccccc4s3)c3ccccc3n2)c1 | 16µM* | 26µM* | ? | ? | -13
COc1cccc(Cl)c1NC(=O)N1CCN(c2ccnc3cc(Cl)ccc23)CC1 | ? | 23µM* | -6% | 1% | -1
O=C(N/N=C/C1CC2CCC1C2)c1c[nH]c2ccccc12 (stereo unspecified) | -2% | -1% | -5% | -6% | 18
